From PubChem BioAssay AID1159580 (chemical genetic matrix, 2015)
The whole screen tested about 5,500 compounds, of which about 2,000 (36%) were called active. Roughly 18% stayed inconclusive and do not appear here. No stated cut-off is given here; in the data, active means normalized growth mostly below about 0.91 (no sharp cut-off); inconclusive means no clear call, values can overlap the other calls; inactive means mostly above about 0.92. The list shows a part of the results.

Experiment: chemical genetic growth profiling, strain panel (AID 1159580);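 further: tested at 20 µM; growth read once vehicle control cultures reached saturation at 30 °C; 1 = growth at the plate median or of vehicle wells; lower values mean less growth of the strain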
Settings: S. cerevisiae deletion strains, growth OD

Measured: normalized growth

Cc1cc(=O)oc2cc(O)cc(O)c12
inactive: locus YAL021C, strain ccr4, hits give low values 0.968 | locus YAL026C, strain drs2, hits give low values 0.96 | locus YAL030W, strain snc1, hits give low values 0.952 | locus YBL061C, strain skt5, hits give low values 0.958 | locus YBR009C, strain hhf1, hits give low values 0.949 | locus YBR023C, strain chs3, hits give low values 0.949 | locus YBR171W, strain sec66, hits give low values 0.965 | locus YBR231C, strain swc5, hits give low values 0.975 | locus YBR279W, strain paf1, hits give low values 0.969 | locus YCL011C, strain gbp2, hits give low values 0.95 | locus YCL016C, strain dcc1, hits give low values 0.966 | locus YCL061C, strain MRC1, hits give low values 0.983 | locus YCL069W, strain vba3, hits give low values 0.965 | locus YCR088W, strain abp1, hits give low values 0.958 | locus YDL005C, strain med2, hits give low values 0.961 | locus YDL040C, strain nat1, hits give low values 0.958 | locus YDR001C, strain nth1, hits give low values 0.957 | locus YDR069C, strain doa4, hits give low values 0.941 | locus YDR137W, strain rgp1, hits give low values 0.962 | locus YDR159W, strain sac3, hits give low values 0.932 | locus YDR195W, strain ref2 0.925 | locus YDR297W, strain sur2, hits give low values 0.96 | locus YDR334W, strain swr1, hits give low values 0.948 | locus YDR335W, strain msn5, hits give low values 0.978 | locus YDR392W, strain spt3, hits give low values 0.938 | locus YEL003W, strain gim4, hits give low values 0.978 | locus YEL037C, strain rad23, hits give low values 0.929 | locus YEL061C, strain CIN8 (second series), hits give low values 0.951 | locus YER015W, strain faa2, hits give low values 0.998 | locus YER016W, strain bim1, hits give low values 0.965 | locus YER111C, strain swi4, hits give low values 0.949 | locus YER155C, strain BEM2 (second series), hits give low values 0.932 | locus YFR010W, strain ubp6, hits give low values 0.943 | locus YGL167C, strain pmr1, hits give low values 0.943 | locus YGL173C, strain kem1, hits give low values 0.97 | locus YGL227W, strain vid30, hits give low values 0.95 | locus YGL240W, strain doc1, hits give low values 0.971 | locus YGL253W, strain hxk2, hits give low values 0.995 | locus YHR013C, strain ard1, hits give low values 0.948 | locus YHR027C, strain rpn1, hits give low values 0.964 | locus YHR142W, strain chs7, hits give low values 0.94 | locus YJL092W, strain hpr5, hits give low values 0.969 | locus YJL095W, strain BCK1 (second series), hits give low values 0.974 | locus YJL115W, strain asf1, hits give low values 0.958 | locus YJL129C, strain trk1, hits give low values 0.946 | locus YJL154C, strain vps35, hits give low values 0.971 | locus YJL164C, strain tpk1, hits give low values 0.978 | locus YJL166W, strain qcr8, hits give low values 0.983 | locus YJL187C, strain SWE1, hits give low values 0.968 | locus YKL160W, strain elf1, hits give low values 0.981 | locus YKR026C, strain gcn3, hits give low values 0.944 | locus YKR091W, strain srl3, hits give low values 0.962 | locus YLL001W, strain dnm1, hits give low values 0.948 | locus YLL026W, hits give low values 0.97 | locus YLL041C, strain sdh2, hits give low values 0.977 | locus YLR027C, strain aat2, hits give low values 0.945 | locus YLR221C, strain rsa3, hits give low values 0.977 | locus YLR258W, strain gsy2, hits give low values 0.966 | locus YLR262C, strain YPT6 (second series), hits give low values 0.977 | locus YLR320W, strain mms22, hits give low values 0.962 | locus YLR342W, strain FKS1, hits give low values 0.958 | locus YLR357W, strain rsc2, hits give low values 0.939 | locus YLR370C, strain arc18, hits give low values 0.932 | locus YLR384C, strain iki3, hits give low values 0.957 | locus YML120C, strain ndi1, hits give low values 0.954 | locus YMR058W, strain fet3, hits give low values 0.967 | locus YMR125W, strain sto1, hits give low values 0.935 | locus YMR129W, hits give low values 0.969 | locus YMR205C, strain PFK2, hits give low values 0.932 | locus YMR231W, strain pep5, hits give low values 1 | locus YNL071W, strain lat1, hits give low values 0.972 | locus YNL209W, strain ssb2, hits give low values 0.965 | locus YNL248C, strain rpa49, hits give low values 0.996 | locus YNL322C, strain KRE1 (second series), hits give low values 0.95 | locus YNR049C, strain mso1, hits give low values 0.954 | locus YOR001W, strain rrp6, hits give low values 0.979 | locus YOR070C, strain gyp1, hits give low values 0.973 | locus YOR080W, strain dia2, hits give low values 0.965 | locus YOR083W, strain WHI5, hits give low values 0.988 | locus YOR106W, strain vam3, hits give low values 0.964 | locus YOR265W, strain rbl2, hits give low values 0.976 | locus YOR270C, strain vph1, hits give low values 0.894 | locus YOR290C, strain snf2, hits give low values 0.939 | locus YPL051W, strain arl3, hits give low values 0.982 | locus YPL078C, strain atp4, hits give low values 0.969 | locus YPL106C, strain sse1, hits give low values 0.927 | locus YPL240C, strain hsp82, hits give low values 0.985
